This note sets out measurements from ChEMBL document CHEMBL5308504, “Tm Shift (DSF) assay results for EUbOPEN Chemogenomics Library” (2023).

Experiment [1] concerns the target Bromodomain-containing protein 4 (Homo sapiens) (UniProt O60885). The following applies: Compound concentration 20.0 uM, Protein concentration 2.0 uM, Result type QC Liability.
Experiment [2] addresses T1, Transcription intermediary factor 1-alpha (Homo sapiens) (UniProt O15164).
T1 sequence (whole entry): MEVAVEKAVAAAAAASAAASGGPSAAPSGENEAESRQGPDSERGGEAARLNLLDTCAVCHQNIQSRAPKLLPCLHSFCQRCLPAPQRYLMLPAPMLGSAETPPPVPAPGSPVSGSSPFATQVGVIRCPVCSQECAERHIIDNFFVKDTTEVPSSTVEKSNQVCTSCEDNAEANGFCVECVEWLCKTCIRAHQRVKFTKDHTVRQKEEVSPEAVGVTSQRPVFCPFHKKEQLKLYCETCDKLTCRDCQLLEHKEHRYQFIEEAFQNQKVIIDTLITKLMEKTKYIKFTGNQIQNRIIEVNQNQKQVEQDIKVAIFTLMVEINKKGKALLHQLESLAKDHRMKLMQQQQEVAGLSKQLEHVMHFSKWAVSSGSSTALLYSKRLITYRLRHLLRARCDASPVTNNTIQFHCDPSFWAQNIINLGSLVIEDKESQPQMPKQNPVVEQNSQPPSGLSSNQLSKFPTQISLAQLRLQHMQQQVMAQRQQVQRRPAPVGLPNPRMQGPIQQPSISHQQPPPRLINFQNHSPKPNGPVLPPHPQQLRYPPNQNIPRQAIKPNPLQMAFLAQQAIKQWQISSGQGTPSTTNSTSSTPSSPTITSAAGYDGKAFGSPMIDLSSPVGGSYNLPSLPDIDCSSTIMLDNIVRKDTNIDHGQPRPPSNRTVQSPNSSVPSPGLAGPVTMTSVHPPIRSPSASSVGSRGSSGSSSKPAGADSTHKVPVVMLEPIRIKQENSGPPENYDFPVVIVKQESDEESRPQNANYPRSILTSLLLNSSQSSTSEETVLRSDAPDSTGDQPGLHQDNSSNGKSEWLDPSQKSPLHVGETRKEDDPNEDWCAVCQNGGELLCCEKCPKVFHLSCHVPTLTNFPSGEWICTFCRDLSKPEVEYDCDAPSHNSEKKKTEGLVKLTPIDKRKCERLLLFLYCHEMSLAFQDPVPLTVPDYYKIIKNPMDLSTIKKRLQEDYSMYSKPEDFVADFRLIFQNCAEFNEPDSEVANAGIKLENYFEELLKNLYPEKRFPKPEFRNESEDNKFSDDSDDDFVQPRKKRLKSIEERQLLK
The note with it: Compound concentration 20.0 uM, Protein concentration 2.0 uM, Result type QC Liability.

The structures appear in SMILES notation.

In general, ΔTm refers to the shift of the melting midpoint relative to a reference. For `CC(C)(C[C@H]1CN(S(=O)(=O)c2cccc(C(F)(F)F)c2)c2cc(-c3cc(F)cc(OC(F)F)c3)ccc2O1)C(=O)O`, the ΔTm in experiment [1] was -6.18 °C; in experiment [2], -2.16 °C.

On to `C#Cc1cnc2[nH]cc(-c3cccc4c3CCN4C(=O)[C@@H]3CCCN3C#N)c2c1`, for which the figures for the ΔTm in experiment [1] and in experiment [2] were -0.57 °C and -0.61 °C, respectively.

As to `Cn1nc(C(=O)NCc2ccc(C(=O)O)cc2)cc1-c1ccc2[nH]ccc2c1`, the ΔTm in experiment [1] was -0.1 °C; in experiment [2] it was 0.43 °C.

As to `COc1cc(-c2cn[nH]c2)ccc1C(=O)Nc1ccc2c(c1)CCNCC2`, the ΔTm in experiment [1] was -1.67 °C; in experiment [2] it was -2.57 °C.

With `C=C1/C(=C\C=C2/CCC[C@]3(C)[C@@H]([C@H](C)CCCC(C)(C)O)CC[C@@H]23)C[C@@H](O)C[C@@H]1O`, the ΔTm in experiment [1] was -7.29 °C; in experiment [2] it was -4.59 °C.

With `N[C@@H](CC(=O)O)Cn1nnc(-c2ccc(Oc3ncc(Cl)cc3F)cc2)n1`, the ΔTm in experiment [1] is -12.6 °C; in experiment [2], -0.53 °C.

`COc1cccc(-c2c(C)c(Cc3c(F)cccc3C(F)(F)F)c3n(c2=O)[C@@H]([C@@H](N)c2ccccc2)CS3)c1F`: the figures for the ΔTm in experiment [1] and in experiment [2] were -3.06 °C and 0.28 °C, respectively.

Take `CNC(=O)c1nnc(NC(=O)C2CC2)cc1Nc1cccc(-c2ncn(C)n2)c1OC`: the ΔTm is -2.45 °C in experiment [1] and -4.06 °C in experiment [2].

As to `CCCCCCCN(CCc1ccc(SC(C)(C)C(=O)O)cc1)C(=O)Nc1ccc(F)cc1F`, the ΔTm in experiment [1] is -1.9 °C; in experiment [2], -3.36 °C.

For `CNC(=O)c1ccc(C)c(-n2c(C)cc(OCc3ccc(F)cc3F)c(Br)c2=O)c1`, the values for the ΔTm in experiment [1] and in experiment [2] were -1.55 °C and -2.58 °C, respectively.

As to `CNC(=O)COc1cc2cc(Nc3nc(N4C[C@H](C)C[C@H](C)C4)ncc3Cl)ccc2n(C)c1=O`, the values for the ΔTm in experiment [1] and in experiment [2] were -0.33 °C and 0.23 °C, respectively.

Consider `CCS(=O)(=O)c1ccc(OC)c(Nc2ncc(-c3cccc(F)c3)o2)c1`, for which the ΔTm in experiment [1] is -2.4 °C; in experiment [2], -1.42 °C.

Regarding `COc1ccc(-c2c(-c3ccccc3)oc3ncnc(O[C@H](C)CCCCC(=O)O)c23)cc1`, the ΔTm was -0.98 °C in experiment [1] and -1.53 °C in experiment [2].

As to `Cc1cc(CN)cc(C)c1-c1ncn(C)c1-c1ccnc2cc(F)ccc12`, the shift in melting temperature (ΔTm) in experiment [1] is -0.64 °C; in experiment [2], 0.17 °C.

On to `CCn1c(CNC(=O)c2nc(Cl)cnc2N)[n+](CC)c2ccc(C(=O)N(C)CCN(C)C)cc21`, for which the ΔTm in experiment [1] is -0.61 °C; in experiment [2], 0.2 °C.

For `Cn1ncc(NC(=O)c2nc(-c3c(F)cccc3F)sc2N)c1N1CC[C@@H](N)[C@H](F)CC1`, the values for the ΔTm in experiment [1] and in experiment [2] were -1.02 °C and -1.63 °C, respectively.

For `CC[C@H](CO)Nc1nc(Nc2cccc(-c3ccccn3)c2)c2ncn(C(C)C)c2n1`, the values for the ΔTm in experiment [1] and in experiment [2] were -1.32 °C and -3.54 °C, respectively.

On to `O=C(Nc1ccc(C(O)(C(F)(F)F)C(F)(F)F)cc1)c1ccc(C(F)(F)F)cc1`, for which the thermal shift (ΔTm) was -1.03 °C in experiment [1] and -0.53 °C in experiment [2].

`Cc1nn(C)c(COc2ccc(N3CCN(S(=O)(=O)N(C)C)CC3)cc2)c1-c1cccc2c(CCCOc3cccc4ccccc34)c(C(=O)O)n(CCN3CCOCC3)c12`: the values for the ΔTm in experiment [1] and in experiment [2] were -12.6 °C and -0.84 °C, respectively.

With `CC(=O)Oc1ccc2c(c1)[C@@]1(C)CCC[C@](C)(C(=O)OC(=O)[C@@]3(C)CCC[C@]4(C)c5cc(OC(C)=O)ccc5CC[C@@H]34)[C@@H]1CC2`, the ΔTm was -2.81 °C in experiment [1] and -3.04 °C in experiment [2].

As to `CCOC(=O)Nc1ccc2c(c1)N(C(=O)CN(CC)CC)c1ccccc1CC2`, the ΔTm in experiment [1] is -1.53 °C; in experiment [2] it was -1.69 °C.

`C[C@@H](Oc1cc(-n2cnc3ccc(OC4CCN(C)CC4)cc32)sc1C(N)=O)c1ccccc1Cl`: the ΔTm is -2.01 °C in experiment [1] and -2.55 °C in experiment [2].

In the case of `C=C(F)C(=O)N1CCN(c2nc(OC[C@@H]3CCCN3C)nc3c2CCN(c2cccc4cccc(Cl)c24)C3)C[C@@H]1CC#N`, the results for the thermal shift (ΔTm) in experiment [1] and in experiment [2] were 0.05 °C and -0.78 °C, respectively.

Turning to `Cc1cc(-c2nc(-c3ccc(OC(F)(F)F)cc3)no2)nn1Cc1ccnc(N2CCN(C3CC3)CC2)c1`, the ΔTm stood at 0.31 °C in experiment [1] and 0.28 °C in experiment [2].

On to `COc1cc2c(cc1CC=C(C)C)C(=O)C[C@@H](c1ccc(O)cc1)O2`, for which the thermal shift (ΔTm) is 0.4 °C in experiment [1] and 0.63 °C in experiment [2].

`CO[C@H]1CC[C@H](N(c2cc(F)c(Oc3ncc(Cn4nccn4)cc3C(F)(F)F)cc2C(=O)O)C(=O)[C@H]2CC[C@H](C)CC2)CC1`: the figures for the ΔTm in experiment [1] and in experiment [2] were 0.94 °C and -0.09 °C, respectively.

Consider `COc1cc(C)c(S(=O)(=O)N(C)CCC(=O)N[C@H]2CC[C@@H](N3CCC4CN(C)CC4C3)CC2)c(C)c1` (some centres undefined), for which the ΔTm is -4.82 °C in experiment [1] and -0.4 °C in experiment [2].

Turning to `CCOC(=O)N1CCC(CN(Cc2ccc(Cl)cc2)Cc2ccc([N+](=O)[O-])s2)C1` (centres undefined), the ΔTm in experiment [1] was -2.61 °C; in experiment [2], -4.19 °C.

`Cc1[nH]c2c(N3CCCCC3)c(-c3ccccc3)nn2c(=O)c1-c1ccc(O)cc1`: the thermal shift (ΔTm) was -1.3 °C in experiment [1] and -2.05 °C in experiment [2].

Consider `CNc1nc(-c2ccc3c(N)n[nH]c3c2)cc(N2C[C@@H](C(=O)NC3CCCCC3)CC[C@H]2C)n1`, for which the values for the ΔTm in experiment [1] and in experiment [2] were 0.26 °C and -2.05 °C, respectively.

`CCNC1=N[C@@H]2[C@@H](O)[C@H](O)[C@@H](CO)O[C@@H]2S1`: the ΔTm in experiment [1] was -1.49 °C; in experiment [2], -2.58 °C.

`Fc1ccc(-c2nc(-c3ccc4ccccc4c3F)[nH]c2-c2ccncc2)cc1`: the ΔTm in experiment [1] was -0.46 °C; in experiment [2], -0.4 °C.
